In all, about 190,000 compounds went through this assay and about 3,500 (1.8%) were called active. Many of the other results were omitted from the sample, so actives are more common in it than they were. Unmarked numbers belong to inactive results.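 Rule for the calls: active = inhibition above a set limit, 3 SD over mean compound inhibition (cut at about 8.4% in these data); inactive = the rest.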

This assay is described as follows: inhibitors of the yeast RAM network, primary screen, dse1pr::URA3 reporter, 5-FOA selection (AID 868).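 Note: 0% = DMSO-only wells with no growth and 100% = 10 µM 1-NA-PP1 full growth.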 Particulars: S. cerevisiae dse1pr::URA3 reporter, 5-FOA growth OD615, 2 d; at 50 µM; stronger effect = higher value; analog-sensitive cbk1-as2 kinase mutant strain.
For `COc1ccccc1NC(=O)CN1CCN(S(=O)(=O)c2ccc(Br)cc2)CC1`, the inhibition is 0.23%. Regarding `Cc1ccc(S(=O)(=O)NC(C)C(=O)Nc2ccccc2C(=O)N2CCCC2)cc1` (configuration not stated), the inhibition was 0.67%. With `COc1ccc2c(c1)CCC/C2=N\OC(=O)c1ccccc1F` the figure was 0%. Regarding `Cn1c(=O)c2cc(S(=O)(=O)NCCC(=O)Nc3ccc(F)cc3F)ccc2n(C)c1=O`, the inhibition was 2.64%. Turning to `COc1ccc([N+](=O)[O-])cc1NC(=O)CCc1ccccc1`, the inhibition is 0.95%. Take `COc1ccc2oc(-c3cccc(NC(=O)CSc4ccc(Cl)cc4)c3)nc2c1`: the inhibition was 10.3% (active). With `Cc1ccccc1Nc1nc(N)nc(CSc2ccccc2)n1` the figure was -0.26%. The result for `Cc1ccc(C(C)NC(=O)Cn2nc(C)c([N+](=O)[O-])c2C)cc1` (configuration not stated) reads 0.13%. Turning to `COc1ccc(NC(=O)/C(C#N)=C\c2cc(OC)c(OCc3ccc(C(=O)O)cc3)cc2Br)cc1`, the inhibition is 8.75% (active).

For the molecule `COc1ccc2c(c1)CCc1c(C(=O)N3CCCC3)noc1-2`, the inhibition is 2.15%. `Cc1ccc(OCCCn2c(=O)oc3ccccc32)cc1`: the inhibition is 0.62%. The result for `Fc1ccc(-n2c(Cc3ccccc3)nnc2SCc2nc(-c3ccc(Cl)cc3)no2)cc1` reads 14.2% (active); that for `O=C(CCC(=O)OCC(F)(F)C(F)F)NCc1ccccc1`, -0.39%. Consider `C=CCOC(=O)C1=C(C)NC(SCC(=O)OCC)=C(C#N)C1c1ccc(C)cc1` (configuration not stated), for which the inhibition is 17.7% (active). With `O=C(COC(=O)c1cc2c(s1)CCCC2)NCc1ccccc1Cl`, the inhibition is 4.18%.

Take `CC(=O)Oc1c(C(=O)c2nnc(C)o2)c(=O)n(Cc2ccccc2)c2ccccc12`: the inhibition was 1.56%. As to `COc1ccc(C2C(C(C)=O)=C(O)C(=O)N2CCc2c[nH]c3ccccc23)cc1` (configuration not stated), the inhibition is 3.37%. `CCOC(=O)c1c(NC(=S)NC(=O)c2ccco2)sc2c1CCCC2`: the inhibition is 4.55%. For `COc1ccc(-c2ccc(CCC(=O)O)n2NC(=O)c2ccc(C(C)(C)C)cc2)cc1`, the inhibition is 5.38%. With `CSCc1ccc(C(=O)Nc2cc(C)cc(C)c2)cc1` the figure was 10.7% (active). The result for `Cc1cc(=O)[nH]c(N/N=C/c2c(C)nn(-c3ccccc3Cl)c2Cl)n1` reads 1.7%. With `Cc1cccc(C(=O)Nc2ccc3c(c2)C(=O)N(CC(C)C)C3=O)c1` the figure was 3.29%. In the case of `COc1ccc2c(c1)CCc1c(C(=O)Nc3c(C)n(C)n(-c4ccccc4)c3=O)noc1-2`, the inhibition was 3.23%. As for `COC(=O)CCCCCN1C(=O)NC(c2ccc(-c3ccccc3)cc2)C(C(=O)OCc2ccccc2)=C1C` (configuration not stated), the inhibition was 15.8% (active). The result for `CCN(CC(=O)NC(=O)NCc1ccccc1)Cc1nc2ccccc2c(=O)[nH]1` reads 0.8%; that for `CC(=O)N(CCCN(C)C)c1nc2ccc(C)cc2s1`, 3.5%.

Regarding `COc1cc(C2C(C(=O)c3ccc(C)o3)=C(O)C(=O)N2CCc2ccccc2)ccc1O` (configuration not stated), the inhibition was 9.49% (active). For the molecule `CC1CCN(C(=S)c2ccc(-c3ccc(Cl)cc3Cl)o2)CC1`, the inhibition is 15.1% (active). Turning to `O=C(COC(=O)CSc1nnc(-c2ccc(Cl)cc2)o1)Nc1cc(Cl)cc(Cl)c1`, the inhibition was 2.39%. As for `O=C(Nc1ccccc1)N1CCN(C(=O)Nc2ccccc2)CC1`, the inhibition is 2.76%. For the molecule `CCCC1NC(=S)NC(C)=C1C(C)=O` (configuration not stated), the inhibition was 1.13%. Take `CCCCS(=O)c1snnc1C` (configuration not stated): the inhibition is -0.12%. For `Cc1ccsc1C1C(C#N)=C(N)OC2=C1C(=O)CC(C)(C)C2` (configuration not stated), the inhibition was 1.24%. Consider `CC(=O)NC1C(OCc2ccccc2)OC(COC(C)=O)C(OC(C)=O)C1OC(C)=O` (configuration not stated), for which the inhibition was 1.66%. With `COc1c(Br)cc2c(C)c(C(=O)N3CCOCC3)oc2c1Br` the figure was 13.5% (active); with `OC1CSc2nc3ccccc3n2C1` (configuration not stated), 0%; with `CCn1c(COc2ccccc2)nnc1SCC(=O)Nc1ccc2c(c1)OCCO2`, 9.4% (active). In the case of `Cc1csc(NC(=O)c2ccc(-c3ccc(Cl)cc3Cl)o2)n1`, the inhibition is 0.54%.

As for `COc1ccc2[nH]c(C)c(CCN(Cc3cccs3)C(=S)Nc3ccccc3OC)c2c1`, the inhibition is 2.4%.

As for `CC1CCCCC1NC(=O)CN1CCC(O)(c2ccc3c(c2)OCO3)CC1` (configuration not stated), the inhibition was 0.68%. In the case of `O=c1c([N+](=O)[O-])cccn1Cc1ccc(F)cc1Cl`, the inhibition is -0.54%. Consider `COc1cccc(OC)c1C(=O)Nc1ccc(N2CCCCC2)cc1`, for which the inhibition was 0.91%. With `CCCN(CCC)C(=S)Nc1cc(C(=O)OC)ccc1C(=O)OC`, the inhibition was -0.65%. In the case of `C=C(C)CNC(=S)N/N=C/c1ccccc1OCC(=O)O`, the inhibition was 0%. As to `CCCCN(C(=O)c1ccc(OC(F)(F)F)cc1)c1c(N)n(CCC)c(=O)[nH]c1=O`, the inhibition was 1.93%. The result for `COc1ccc(C=Nc2cccc3ncccc23)cc1` reads 0.48%; that for `COc1ccc(C(=O)Oc2cc(/C=N/NS(=O)(=O)c3ccc(C)cc3)ccc2OC)cc1`, 5.34%; that for `CCOC(=O)Cc1cc(=O)[nH]c(=O)[nH]1`, -0.76%. With `CC(=O)NC1C(Oc2ccc(C=O)cc2)OC(COC(C)=O)C(OC(C)=O)C1OC(C)=O` (configuration not stated) the figure was 1.12%. With `COCCCNc1nc2c(-c3cccc(C(F)(F)F)c3)nnn2c2ccccc12` the figure was 4.26%; with `Cc1c(N=Nc2ccc(N(C)C)cc2)c(=O)n(-c2ccccc2)n1C`, 25.4% (active); with `Nc1ccccc1SCc1cc([N+](=O)[O-])cc2c1OCOC2`, 0.13%.

Take `COc1ccc(C(CC(=O)O)NC(=O)Cc2ccccc2)cc1` (configuration not stated): the inhibition is 0.54%. The result for `COc1ccc(C2CC(=O)n3c(nc4ccccc43)S2)cc1OC` (configuration not stated) reads 3.3%; that for `C/C(N)=C(/C#N)C(=O)COC(=O)c1cc(-c2cccc(Br)c2)nc2ccccc12`, 4.74%; that for `O=C(COC(=O)c1cnccn1)Nc1cccc2ccccc12`, -0.14%. As to `Cc1cccc(N2CCN(C(=O)c3cnn4c(C(F)F)cc(-c5ccccc5)nc34)CC2)c1C`, the inhibition was 12.1% (active). Take `COc1cc(C(=S)N2CCOCC2)cc(OC)c1OC(=O)c1cc([N+](=O)[O-])c(C)c([N+](=O)[O-])c1`: the inhibition was 3.68%. The result for `N#C/C(=C\c1ccccc1C(F)(F)F)C(=O)Nc1ccccc1F` reads 1.21%; that for `CCOC(=O)CNc1nc(Cl)nc(Nc2ccccc2)n1`, 5.04%; that for `CN1CCN(C(=O)CCc2ncc(C(F)(F)F)cc2Cl)CC1`, -0.55%. With `COc1ccc(-c2nn(-c3ccccc3)cc2/C=C\C(=O)Nc2ccc(C(=O)O)cc2)cc1` the figure was 9.89% (active). In the case of `COc1ccc(Cl)cc1C(=O)NNC(=S)NC1CCCC1`, the inhibition was 0%. Take `Cc1ccc(-c2csc(N(Cc3ccco3)C(=O)c3cccs3)n2)cc1`: the inhibition is 8.42% (active). Turning to `FC(F)(F)c1cnc(Oc2ccccc2-c2nnc(-c3ccc(Cl)cc3)o2)c(Cl)c1`, the inhibition is 4.37%. `CCOC(=O)CSC1=C(C#N)C(c2sccc2C)CC(=O)N1` (configuration not stated): the inhibition was 0%. As for `COCCn1c(C)cc(C(=O)COC(=O)/C=C/c2cccc(OC)c2)c1C`, the inhibition is 8.25%. In the case of `COc1ccc(OC)c(CNC(=O)c2cc(=O)[nH]c3ccc(S(=O)(=O)N4CCCC4)cc23)c1`, the inhibition was 2.57%.

For the molecule `COc1ccc(CCN2C(=O)c3[nH]nc(-c4ccccc4O)c3C2c2ccc(C)cc2)cc1OC` (configuration not stated), the inhibition is 1.8%. On to `CCN(CC)C(=O)C(=O)Nc1cccc(Br)c1`, for which the inhibition was 1.63%. For the molecule `Cc1cccc(CC(=O)Nc2c3c(nn2-c2cccc(Cl)c2)CS(=O)C3)c1` (configuration not stated), the inhibition is 9.78% (active). For `COc1ccccc1Cn1c(=S)[nH]c2cc(C(=O)N3CCN(C)CC3)ccc2c1=O`, the inhibition is 2.83%. For `COc1cccc(NC(=O)CC2C(=O)NCCN2C(=S)Nc2ccc(F)cc2)c1` (configuration not stated), the inhibition was 4.21%.

With `N#Cc1ccc(-c2nc3cc(C#N)c(C#N)cc3nc2-c2ccccc2)cc1C#N`, the inhibition is 1.25%.

As to `NS(=O)(=O)c1ccc(NC(=O)COC(=O)CCc2c[nH]c3ccccc23)cc1`, the inhibition was 1.13%. Take `CN1CCC(=NNC(=O)CN(c2cccc(Cl)c2)S(C)(=O)=O)CC1`: the inhibition is -0.4%. In the case of `COc1ccc(/C=C/C(=O)c2ccc(NS(=O)(=O)c3ccc(C)cc3)cc2)cc1O`, the inhibition is 11.1% (active). `O=C(CCCNS(=O)(=O)c1cccc2nsnc12)NCCN1CCN(c2ccccc2F)CC1`: the inhibition is -1.28%. For the molecule `COc1cc(OC)c(C(=O)OC(C)C(=O)Nc2cc(C(F)(F)F)ccc2Cl)cc1OC` (configuration not stated), the inhibition is 0.5%. `COc1ccccc1Oc1ccc(S(=O)(=O)Nc2cccnc2)cc1`: the inhibition was -0.91%.

Consider `O=[N+]([O-])c1cc(S(=O)(=O)CCCN2CCOCC2)ccc1F`, for which the inhibition was -0.13%.

For the molecule `Cc1nn(-c2ccccn2)c2c1C(c1ccncc1)C1=C(CC(C)(C)CC1=O)N2` (configuration not stated), the inhibition is -0.66%. Take `Cc1ccc(Cl)cc1NC(=O)COC(=O)C1CCCCC1`: the inhibition is 1.91%. `Oc1c(Cl)cc(Cl)c(Cl)c1Cc1c(O)c(Cl)cc(Cl)c1Cl`: the inhibition is 12% (active).

With `CCOc1ccc2cc(C#N)c(SCC(=O)OC)nc2c1`, the inhibition is 1.88%. Consider `COc1ccc2cc(CCl)c(Cl)nc2c1`, for which the inhibition was 0.27%. `Cc1ccc(NC2=C(Cl)C(=O)OC2OC(=O)c2ccccc2C)cc1` (configuration not stated): the inhibition was 12.9% (active). `Fc1cccc2ncnc(OCc3ccccc3)c12`: the inhibition was 3.63%. As for `COc1ccc(C2CC(c3cccs3)=NN2C(=O)COC(=O)c2cc3ccccc3cc2O)cc1OC` (configuration not stated), the inhibition is 4.23%. As for `O=c1[nH]n2c(-c3ccccc3)nc(O)c2c2ccccc12`, the inhibition is 2.15%. On to `CN(C)c1ccnc(Nc2ccc(F)cc2)c1C#N`, for which the inhibition was 0.51%. With `N#Cc1ccc(-c2ccc(Cl)cc2)nc1Oc1ccc(F)cc1` the figure was 3.94%; with `C/C(=C\c1ccco1)C1Nc2cccc3cccc(c23)N1`, 8.69% (active); with `CCN(CC)S(=O)(=O)c1ccc(N(C)Cc2cccc(OC)c2OC)nc1`, 2.24%.

In the case of `C=CCN(c1ccc(C(=O)Nc2cc(C)cc(C)c2)cc1)S(C)(=O)=O`, the inhibition is 1.58%. In the case of `COc1ccccc1NC(=O)/C=C/C(=O)O`, the inhibition is 2.02%.

As for `Nc1nc(SCc2ccc([N+](=O)[O-])cc2)c2ncn(C3OC(CO)C(O)C3O)c2n1` (configuration not stated), the inhibition is 1.26%.

The values above are taken from PubChem BioAssay AID868 (SRMLSC, 2007).
